Screens: PubChem BioAssay, National Center for Advancing Translational Sciences (NCATS)
An excerpt weighted towards active compounds, which were near 1.4% of everything screened.
USP1 inh = Inhibitors of USP1/UAF1: Primary Screen. Potency, µM (highest dose often 57.1 µM), actives largely listed as inhibitors. recombinant USP1/UAF1, Ub-Rhodamine cleavage fluorescence. 390,000 tested, 0.23% active. AID 743255, 2014. Ubiquitin carboxyl-terminal hydrolase 1 (Homo sapiens), O94782; further: nearly all actives have a fitted effect of over 60% in size
Target sequence (O94782 whole entry, looked up): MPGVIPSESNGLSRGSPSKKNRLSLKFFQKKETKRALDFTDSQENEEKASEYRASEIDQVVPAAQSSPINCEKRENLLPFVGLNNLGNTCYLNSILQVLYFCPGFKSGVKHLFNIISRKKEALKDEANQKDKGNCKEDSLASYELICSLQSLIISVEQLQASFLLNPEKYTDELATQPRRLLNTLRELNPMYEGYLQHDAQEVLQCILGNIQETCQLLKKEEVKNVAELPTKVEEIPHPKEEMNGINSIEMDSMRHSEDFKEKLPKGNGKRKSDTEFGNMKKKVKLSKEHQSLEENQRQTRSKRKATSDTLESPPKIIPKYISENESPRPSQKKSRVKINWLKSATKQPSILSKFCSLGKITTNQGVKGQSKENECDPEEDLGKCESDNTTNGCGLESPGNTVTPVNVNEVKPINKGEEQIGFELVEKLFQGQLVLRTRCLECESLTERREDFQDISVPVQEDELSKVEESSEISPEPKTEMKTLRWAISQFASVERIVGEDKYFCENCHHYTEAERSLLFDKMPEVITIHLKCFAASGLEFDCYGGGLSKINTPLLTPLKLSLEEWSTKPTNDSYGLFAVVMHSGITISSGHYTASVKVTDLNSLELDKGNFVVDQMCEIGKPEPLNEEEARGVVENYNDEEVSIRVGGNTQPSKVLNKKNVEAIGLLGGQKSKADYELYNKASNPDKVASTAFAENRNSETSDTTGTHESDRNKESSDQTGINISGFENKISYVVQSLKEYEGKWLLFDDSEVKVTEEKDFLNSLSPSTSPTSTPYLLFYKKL
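Step one: compound is pinned into 1nM USP1/UAF1 in HEPES pH 7.8 buffer with TCEP. Step two: 15 min room-temperature incubation. Step three: Ub-Rho (150nM final) starts cleavage, tracked by fluorescence over six one-minute reads.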
BRCA1 expr act = qHTS Assay to Identify Small Molecule Activators of BRCA1 Expression; 380,000 tested, 1.1% active; MCF7-BRCA1-FFLuc reporter, luminescence, 48 h; response scale: scaled: vehicle 0%, 10 µM genistein 100%; AID 624202, 2012; Potency, µM (top dose mostly 46.1 µM), most hits filed as activators; further: nearly all actives have a fitted effect of over 80% in size
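Compounds are tested at multiple concentrations on MCF7 BRCA1-luciferase reporter cells seeded at 2000 per well; after 48 h, a single luminescence end-point is taken and curves fitted to the normalized data.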
EPAC2 antag = qHTS for Antagonist of cAMP-regulated guanine nucleotide exchange factor 2 (EPAC2): primary screen | EPAC2 GEF exchange of Rap1B-BODIPY-GDP, fluorescence | Potency, µM (series often up to 114 µM), actives largely listed as inhibitors | 360,000 tested, 0.18% active | Rap guanine nucleotide exchange factor 4 (Homo sapiens), Q8WZA2; further: nearly all actives have a fitted effect of over 45% in size
EPAC1 agonist = qHTS for Agonist of cAMP-regulated guanine nucleotide exchange factor 3 (EPAC1): primary screen; Rap guanine nucleotide exchange factor 3 (Homo sapiens), O95398; EPAC1 agonist qHTS, biochemical assay; response scale: 100% = response to 6.5 mM cAMP; Potency, µM (titrated, usually from 154 µM), actives largely listed as activators; 360,000 tested, 0.073% active; AID 720707, 2013; further: nearly all actives have a fitted effect of over 60% in size
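Read-out is the fluorescence drop as BODIPY-GDP leaves Rap1B (480 nm excitation, 540 nm emission), recorded every 5 minutes over 30 minutes. Reactions held 100 nM EPAC1, 250 nM Rap1B–BODIPY-GDP and 50 uM GDP, with 6.5 mM cAMP setting full activation.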
EPAC1 antagonist = qHTS for Antagonist of cAMP-regulated guanine nucleotide exchange factor 3 (EPAC1): primary screen. AID 720709, 2013. 360,000 tested, 0.14% active. Rap guanine nucleotide exchange factor 3 (Homo sapiens), O95398. EPAC1 GEF assay, Rap1b-BODIPY-GDP exchange fluorescence. Potency, µM (highest dose often 115 µM), most hits filed as inhibitors; further: nearly all actives have a fitted effect of over 50% in size
EPAC2 ag = qHTS for Agonist of cAMP-regulated guanine nucleotide exchange factor 4 (EPAC2): primary screen. Rap guanine nucleotide exchange factor 4 (Homo sapiens), Q8WZA2. EPAC2 activation, biochemical qHTS; response scale: 100% = 6.5 mM cAMP response. Potency, µM (top dose mostly 154 µM), hits mostly activators. 360,000 tested, 0.079% active; further: nearly all actives have a fitted effect of over 50% in size
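Compounds were titrated in qHTS against a Rap1B-BODIPY-GDP (250 nM) complex with EPAC2 (100 nM) and GDP (50 uM). BODIPY-GDP release tracked at 480/540 nm over 30 min at room temperature, normalized to 6.5 mM cAMP.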
Of the large screens only hits and unclear results are named; the others gave an inactive call. The call rests on the fitted dose curve; in most records, active means well fitted curve in the direction sought with a large enough effect; inconclusive means small, poorly fitted or top-dose-only effect, or another doubt; inactive means no such curve, though single readings can be large; an effect the other way counts as inactive or inconclusive.

CCOC(=O)c1c(C)oc2nc(C)nc(NCc3ccc(OC)cc3OC)c12	none (no result: EPAC2 antag, EPAC1 agonist, EPAC1 antagonist, EPAC2 ag)
CCc1ccc(C(C(=O)NCc2ccc(F)cc2)N(C(=O)c2csnn2)C2CC2)cc1 (stereo not given)	USP1 inh inconclusive
COc1cccc(-c2nn(Cc3ccccc3)cc2CO)c1	BRCA1 expr act 13µM
CC(=O)OCCn1c(C)[n+](CCOC(C)=O)c2cc(Cl)c(Cl)cc21	none
CCCCc1ccc(CC(=O)NO)cc1	none (no result: USP1 inh, EPAC2 antag, EPAC1 agonist, EPAC1 antagonist, EPAC2 ag)
CCCCS/C(N)=N/N=C/c1ccccc1O	BRCA1 expr act 7.9µM
CCc1ccc(CN(Cc2ccco2)C(=O)c2cc(-c3ccc(C)c(F)c3)on2)cc1	none (no result: BRCA1 expr act, EPAC2 antag, EPAC1 agonist, EPAC1 antagonist, EPAC2 ag)
O=C1NC(=S)S/C1=C/c1ccc(N2CCOCC2)o1	USP1 inh inconclusive
CCC(C)Sc1ccc([C@@H]2[C@@H]3C(=O)N(C)C(=O)[C@@H]3[C@]3(C(=O)OC)CCCCN23)cc1 (stereo not given in full)	USP1 inh inconclusive
COc1cc(SC)ccc1C(=O)Nc1ccc(C)cc1C	BRCA1 expr act 7.94µM
CCOC(=O)N1CCN(C(=O)c2cc3c(s2)-c2c(C)cccc2OC3)CC1	none
Cc1cccc(S(=O)(=O)Nc2cccc3c2C(=O)c2ccccc2-3)c1	USP1 inh inconclusive
CCCCOc1ccc2c(c1)C(=O)c1cc(O)ccc1-2	BRCA1 expr act 3.5µM, EPAC2 antag inconclusive
COc1cc(OC)cc(-c2noc(-c3csc([C@H]4C[C@H](O)[C@@H](CO)O4)n3)n2)c1	BRCA1 expr act 3.2µM, EPAC1 antagonist inconclusive (no result: USP1 inh)
Cc1c(Cl)cccc1N=Cc1ccc([N+](=O)[O-])s1	USP1 inh 32µM, EPAC1 antagonist inconclusive
CCc1ccc(C(=O)c2cn(CC(=O)Nc3ccc4c(c3)OCCO4)c3ccc(C)cc3c2=O)cc1	none (no result: EPAC2 antag, EPAC1 agonist, EPAC1 antagonist, EPAC2 ag)
Cc1ccc(C(=O)NC2CCCCCCC2)cc1S(=O)(=O)N1CCOCC1	BRCA1 expr act 10µM
COc1ccc2nc(Cl)c(/C=N/Nc3ccccn3)cc2c1	BRCA1 expr act 3.2µM
Cc1cccc(NC(=O)NCc2ccc3[nH]c(C)cc3c2)c1	none
COc1cc(C2C(C(=O)OCC(C)C)=C(C)N=C3SCCC(=O)N32)ccc1OCc1ccccc1 (stereo not given)	none (no result: BRCA1 expr act, EPAC2 antag, EPAC1 agonist, EPAC1 antagonist, EPAC2 ag)
COc1ccc(C(=O)C2CCN(CC(=O)Nc3ccc(C)cc3)CC2)cc1	none
Fc1ccc(CSc2nnc3ccccn23)c(Cl)c1	BRCA1 expr act 10µM
O=C1C=CC(=O)c2c(O)c(N3CCN(CCOCCO)CC3)c(Br)c(O)c21	USP1 inh 2µM, EPAC1 antagonist 45µM
O=c1[nH][nH]c2c(N=Cc3ccccc3O)ccc(F)c12	USP1 inh 28.2µM, EPAC1 antagonist 39.8µM
CCN1CC=C2C(C#N)=C(N)C(C#N)(C#N)[C@H](c3cccc(OC)c3OC)[C@H]2C1	USP1 inh 32µM
S=Cc1ccc(/C=C/c2ccnc3ccccc23)cc1	none (no result: USP1 inh, EPAC2 antag, EPAC1 agonist, EPAC1 antagonist, EPAC2 ag)
CCCCCCCCCC(=O)N[C@@H]1c2cc(OC)c(OC)cc2C[C@H]1OCc1ccccc1	none
COc1ccccc1C(=O)NCCC(=O)NC1CCCCC1C (stereo not given)	none
CN(Cc1ccco1)c1ncnc2ccc(-c3ccc4c(ccn4C)c3)cc12	none (no result: USP1 inh)
CSc1ccc(/C=C/c2ccnc3ccccc23)cc1	BRCA1 expr act 4.47µM (no result: USP1 inh, EPAC2 antag, EPAC1 agonist, EPAC1 antagonist, EPAC2 ag)
COc1ccc(NC(=O)c2c[nH]c(=O)n(-c3ccc(C)c(C)c3)c2=O)c(OC)c1	none
COC(=O)N/N=C/c1ccc(Oc2ccccc2)cc1	BRCA1 expr act 10µM
O=C1NN(c2ccccc2)C(=O)/C1=C/c1ccc(-c2ccc(C(=O)O)cc2)o1	none
Nc1ccc(/C=C/c2nc3ccccc3s2)cc1	none (no result: USP1 inh, EPAC2 antag, EPAC1 agonist, EPAC1 antagonist, EPAC2 ag)
O=C(NCCCc1ccccc1)c1cccc(Br)c1	BRCA1 expr act 13µM
Cc1ccc(C)c(S(=O)(=O)c2nnn3c2nc(Nc2ccc(F)c(Cl)c2)c2sccc23)c1	none (no result: BRCA1 expr act, EPAC2 antag, EPAC1 agonist, EPAC1 antagonist, EPAC2 ag)
CC(C)=CC(=O)Nc1ccc(Cl)cc1	BRCA1 expr act 3.2µM
CNc1ccc(/C=C(\CCC(=O)O)c2nc3ccccc3s2)cc1[N+](=O)[O-]	EPAC1 agonist inconclusive, EPAC1 antagonist 45µM
CCN1/C(=C/C=C/c2oc3ccc(-c4ccccc4)cc3[n+]2CC)Oc2ccc(-c3ccccc3)cc21	EPAC1 agonist 40µM, EPAC2 ag 63µM (no result: USP1 inh)
Cc1ccc(-n2c(O)c(C=Nc3ccccc3-c3n[nH]c(=S)[nH]c3=O)c3ccccc3c2=O)cc1C	USP1 inh inconclusive, EPAC1 antagonist 50.1µM
N/C(=N\C(=S)Nc1ccc2c(c1)OCO2)c1ccccc1	BRCA1 expr act 4.47µM (no result: USP1 inh)
CCCCc1ccc(Nc2ncnc3nc[nH]c23)cc1	BRCA1 expr act 4.5µM
COc1ccc(Oc2nccc(-c3ccccc3)c2C#N)cc1	BRCA1 expr act 5µM
COc1ccc(C(=O)NCC(=O)N2CCN(C(=O)c3ccco3)CC2)cc1	none
CC1CCCN(c2ccc(C(=O)NCc3cccs3)cn2)C1 (stereo not given)	BRCA1 expr act 10µM
C/C(N)=C(/C#N)C(=O)CSc1nc2ccccc2[nH]1	BRCA1 expr act 7.9µM
COc1ccc(/C=C/C(=O)c2c(O)c(OC)c3occc3c2OC)cc1OC	none (no result: USP1 inh, EPAC2 antag, EPAC1 agonist, EPAC1 antagonist, EPAC2 ag)
CSc1nc(C)cc(C)c1S(=O)(=O)c1ccccc1C	EPAC2 antag 35µM
COc1ccc(NC(=S)Nc2ccccn2)c(OC)c1	BRCA1 expr act 5.62µM
O=C(C1CC(c2ccccc2O)=NO1)N1CCCCC1 (stereo not given)	BRCA1 expr act 10µM
O=C(c1cnn2c(C(F)(F)F)cc(-c3ccc(F)cc3)nc12)N1CCc2ccccc2C1	none
O=C(Nc1cccc(Cl)c1)c1cnc[nH]1	BRCA1 expr act 7.9µM
O=C(NCCCc1ccccc1)c1ccc(F)cc1	BRCA1 expr act 7.1µM
O=C(N/N=C1\CCc2ccccc21)c1ccccc1Cl	BRCA1 expr act 2µM
Cc1ccc(C(=O)NCc2ccc(F)cc2)s1	none
Cc1cc(C)nc(NC(=O)/C=C/c2ccc(Cl)cc2Cl)c1	BRCA1 expr act 6.3µM
CCSc1ncc(Cl)c(C(=O)N(Cc2ccc(N(C)C)cc2)Cc2ccco2)n1	none (no result: BRCA1 expr act, EPAC2 antag, EPAC1 agonist, EPAC1 antagonist, EPAC2 ag)
Clc1ccc(-c2nnc(-c3ccc4ccccc4c3)o2)cc1	USP1 inh inconclusive, BRCA1 expr act 2µM
